ChEMBL document CHEMBL1201862, “PubChem BioAssay data set” (2004)
In all, about 56,000 sequences went through this assay and about 3,400 (6.1%) were called active. No stated cut-off is given here; in the data, active = GI50 up to about 1.1 µM and inactive = higher. Only a sample is shown. Measured potencies and affinities stand elsewhere.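 Step 1: Grow cells in 96-well plates. Step 2: Expose to compound for 48 hours at 5 concentrations. Step 3: Interpolate endpoints linearly; if unreached, use highest concentration. Here, GI50 denotes the concentration required for 50% inhibition of growth.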

System: HOP-62
Experiment: NCI tumour cell line growth inhibition, 48 h

For “cis-Bis[[(trimethylsilyl)methyl]amino]tetrachloroplatinum(IV), CHEMBL2146191”, which GI50 is on record?
The GI50 was 20.6 µM.

“[Bis(aminomethyl)diethylsilane]tetrachloroplatinum(IV), CHEMBL2146203” was tested. Which GI50 did it give?
The GI50 was 1.7 µM.

“mu-(1,7-nanodiamine-N,N')bis-(cis-aminedichloroplatimum (II)), CHEMBL2146215” was tested. Which GI50 did it give?
The GI50 was 7.64 µM.

With CISPLATIN, CHEMBL11359 as the substance, how does the GI50 read?
Its GI50 is 1.82 µM.

With “[Bis(aminomethyl)dimethylsilane]tetrachloroplatinum(IV), CHEMBL2146190” as the substance, how does the GI50 read?
Its GI50 is 6.61 µM.

“[Bis(aminomethyl)tetramethylenesilane]tetrachloropaltinum(IV), CHEMBL2146189” was tested. Which GI50 did it give?
Its GI50 is 6.32 µM.

For “[Bis(aminomethyl)dimethylsilane]dichloroplatinum (II), CHEMBL2146201”, which GI50 is on record?
Its GI50 is 35.3 µM.

How did the GI50 turn out when “[Bis(aminomethyl)tetramethylenesilane]dichloropaltinum(II), CHEMBL2146205” was run?
The GI50 was 39.7 µM.

With “[Bis(aminomethyl)ethylmethylsilane]tetrachloroplatinum(IV), CHEMBL2146192” as the substance, how does the GI50 read?
Its GI50 is 4.91 µM.

“[Bis(aminomethyl)pentamethylenesilane]tetrachloropaltinum(IV), CHEMBL2146204” was tested. Which GI50 did it give?
Its GI50 is 1.55 µM.

“[Bis(aminomethyl)pentamethylenesilane]dichloropaltinum(II), CHEMBL2146202” was tested. Which GI50 did it give?
Its GI50 is 2.33 µM.
